Results reported in PubChem BioAssay AID720550 (National Center for Advancing Translational Sciences (NCATS), 2013).
Records with an inconclusive call do not appear. A number with no mark means an inactive call. Calls of active or inactive are those of the source. Calls come from the whole dose curve; as a rule, active = well fitted curve in the direction sought with a large enough effect; inconclusive = small, poorly fitted or top-dose-only effect, or another doubt; inactive = no such curve, though single readings can be large or run the other way.

Test: qHTS for Inhibitors of Bloom's syndrome helicase (BLM): Thiazole Orange DNA Binding Counterscreen for SAR.
Conditions: fluorescence; Potency: Thiazole orange DNA displacement; series mostly up to 57.1 µM; activity change, negative = displacement: at the top concentration
Summary of the method: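 Counterscreen for nonspecific DNA binding: thiazole orange (100 nM) pre-bound to 50 nM unlabeled DNA, test compound added, 15 min room-temperature incubation, then ex 480/em 530 nm fluorescence measured; lack of displacement preferred.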

With `O=C(Nc1ccc2c(c1)OCO2)Nc1nnc(-c2ccncc2)s1` as the molecule, how does the “activity change, negative = displacement” value read?
The value was -28.2%.

With `O=C(Cc1nnc(-c2ccncc2)s1)Nc1ccc(F)c(C(F)(F)F)c1` as the molecule, how does the “activity change, negative = displacement” value read?
The value was 52.1%.

With `N/C(=N\c1nnc(-c2ccncc2)s1)Nc1ccc(F)c(C(F)(F)F)c1` as the molecule, how does the Potency read?
The Potency was “inactive”.

Which “activity change, negative = displacement” value does the source give for `O=C(Nc1ccc(-c2nc3ccccc3[nH]2)cc1)Nc1ccc2c(c1)OCCO2` here?
Its value is 2.09%.

With `CN1CCN(c2nnc(NC(=O)Nc3ccc(Cl)c(Cl)c3)s2)CC1` as the molecule, how does the “activity change, negative = displacement” value read?
Its value is 24.5%.

With `CC(=O)c1cccc(NC(=O)Nc2nnc(-c3ccncc3)s2)c1` as the molecule, how does the “activity change, negative = displacement” value read?
The value was 218%.

With `O=C(Nc1ccc(F)nc1)Nc1nnc(-c2ccncc2)s1` as the molecule, how does the “activity change, negative = displacement” value read?
Its value is 19.6%.

Which “activity change, negative = displacement” value does the source give for `N#Cc1cc(NC(=O)Nc2nnc(-c3ccncc3)s2)ccc1F` here?
Its value is -16.5%.

For `O=C(Nc1ccc(Cl)c(Cl)c1)Nc1nnc(-c2cccnc2)s1`, which “activity change, negative = displacement” value is on record?
The value was -0.0445%.

With `O=C(Nc1ccc(Cl)nc1)Nc1nnc(-c2ccncc2)s1` as the molecule, how does the “activity change, negative = displacement” value read?
Its value is 6.38%.

Which “activity change, negative = displacement” value does the source give for `O=C(Nc1ccc2ccccc2c1)Nc1nnc(-c2cccnc2)s1` here?
Its value is 7.64%.

With `O=C(Nc1ccc(Cl)c(Cl)c1)Nc1nc(-c2ccncc2)cs1` as the molecule, how does the “activity change, negative = displacement” value read?
The value was 250%.

Which “activity change, negative = displacement” value does the source give for `COc1ccc(-c2nnc(NC(=O)Nc3ccc4ccccc4c3)s2)cc1OC` here?
The value was 141%.

With `O=C(Nc1ccc(Cl)c(Cl)c1)Nc1ccc(-c2ccncc2)s1` as the molecule, how does the “activity change, negative = displacement” value read?
Its value is -4.46%.

Which “activity change, negative = displacement” value does the source give for `O=C(Nc1ccc(F)c(C(F)(F)F)c1)Nc1nnc(-c2ccncc2)o1` here?
The value was -22.2%.

Which “activity change, negative = displacement” value does the source give for `O=C(Nc1ccc(F)c(C(F)(F)F)c1)Nc1nnc(-c2cccnc2)s1` here?
The value was -2.96%.

With `O=C(Nc1ccc(N2CCOCC2)c(C(F)(F)F)c1)Nc1nnc(-c2ccncc2)s1` as the molecule, how does the Potency read?
Its Potency is 4.08 µM (active).

With `O=C(Nc1nnc(-c2ccncc2)s1)Nc1ccc(Cl)cc1F` as the molecule, how does the “activity change, negative = displacement” value read?
Its value is 61.6%.

For `O=C(Nc1ccc2ccccc2c1)Nc1nnc(-c2ccccn2)s1`, which “activity change, negative = displacement” value is on record?
Its value is -12%.

With `O=C(Nc1nnc(-c2ccncc2)s1)NC12CC3CC(CC(C3)C1)C2` as the molecule, how does the “activity change, negative = displacement” value read?
Its value is 91.5%.

With `O=C(Nc1ccc2ccccc2c1)Nc1nnc(-c2ccccc2)s1` as the molecule, how does the “activity change, negative = displacement” value read?
The value was 93%.

Which “activity change, negative = displacement” value does the source give for `N#Cc1ccc(NC(=O)Nc2nnc(-c3ccncc3)s2)c(Cl)c1` here?
Its value is 24.2%.

Which “activity change, negative = displacement” value does the source give for `O=C(Nc1ccc(-n2ccnc2)c(F)c1)Nc1nnc(-c2ccncc2)s1` here?
The value was -6.18%.

For `N#Cc1cc(NC(=O)Nc2nnc(-c3ccncc3)s2)ccc1Cl`, which “activity change, negative = displacement” value is on record?
The value was -24%.

For `COc1ccccc1CNC(=O)Nc1nnc(-c2ccncc2)s1`, which “activity change, negative = displacement” value is on record?
The value was 1.57%.

Which “activity change, negative = displacement” value does the source give for `O=C(Nc1cccc(C(F)(F)F)c1)Nc1nnc(-c2ccncc2)s1` here?
Its value is 48.7%.

With `O=C(Nc1ccc(Cl)c(Cl)c1)Nc1ncc(-c2ccncc2)s1` as the molecule, how does the “activity change, negative = displacement” value read?
The value was 126%.

For `O=c1c(Nc2ccc(Br)c(Br)c2)c(Nc2nnc(-c3ccncc3)s2)c1=O`, which Potency is on record?
The Potency was 10.2 µM (active).

Which “activity change, negative = displacement” value does the source give for `O=C(Nc1ccc(N2CCOCC2)c(F)c1)Nc1nnc(-c2ccncc2)s1` here?
The value was -24.6%.

With `Cc1cc(NC(=O)Nc2cccc(-c3ccncc3)n2)ccc1Cl` as the molecule, how does the Potency read?
The Potency was “inactive”.

Which “activity change, negative = displacement” value does the source give for `O=C(Nc1ccc2ccccc2c1)Nc1nnc(-c2ccccc2Cl)s1` here?
The value was 154%.

Which “activity change, negative = displacement” value does the source give for `O=C(Nc1ccc(F)c(C(F)(F)F)c1)Nc1nnc(C2CCCCC2)s1` here?
The value was 56.4%.

With `O=C(Nc1ccc2ccccc2c1)Nc1nnc(-c2ccccc2F)s1` as the molecule, how does the “activity change, negative = displacement” value read?
Its value is 2.78%.

With `N#Cc1cc(NC(=O)Nc2nnc(-c3ccncc3)s2)ccc1Br` as the molecule, how does the “activity change, negative = displacement” value read?
The value was -29.5%.

Which “activity change, negative = displacement” value does the source give for `Cc1cc(NC(=O)Nc2cccc(-c3ccncc3)n2)ccc1F` here?
The value was -8.74%.

Which “activity change, negative = displacement” value does the source give for `CCOC(=O)c1cccc(NC(=O)Nc2nnc(-c3ccncc3)s2)c1` here?
The value was 91.3%.

For `O=C(Cc1ccc2ccccc2c1)Nc1nnc(-c2ccncc2)s1`, which “activity change, negative = displacement” value is on record?
Its value is 12.1%.

Which “activity change, negative = displacement” value does the source give for `O=C(Nc1ccc(Cl)c(Cl)c1)N1CCN(c2ccncc2)CC1` here?
The value was 4.41%.
